Source: PubChem BioAssay (National Center for Advancing Translational Sciences (NCATS))
The sample as a whole holds a higher share of hits than the screen did.
HT1080-NT tox: kills 2HG-producing HT-1080-NT fibrosarcoma cells. Potency, µM (doses to about 46.1 µM), for the others: at the top dose activity, negative = less viability, actives largely listed as cytotoxic. HT-1080-NT fibrosarcoma viability, CellTiter-Glo ATP luminescence, 48 h. hit rate 1.6% among 360,000;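 also: NT is the 2HG producing partner of a matched IDH1 knockdown line; potency is read from the fitted curve at half-maximal effect; 0% = DMSO-treated cells and -100% = media-only wells without cells; nearly all actives have a fitted effect of over 55% in size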
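Fibrosarcoma NT cells, 750 per well in 5% FBS RPMI, were exposed to compound for 48 hours. Viability: CellTiter-Glo luminescence.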
DT40 TDP1 no CPT: qHTS for Inhibitors of human tyrosyl-DNA phosphodiesterase 1 (TDP1): qHTS in cells in absence of CPT | DT40 Tdp1-/- hTDP1 cells, no CPT, ATP luminescence, 48 h | Potency, µM (top dose mostly 46.2 µM), inactives show top-dose activity change, negative = growth inhibition, hits mostly inhibitors | hit rate 15% among 420,000 | AID 686978, 2013; also: potency is read from the fitted curve at half-maximal effect; nearly all actives have a fitted effect of over 55% in size
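Compound effects on proliferation are scored in DT40 Tdp1-/-;hTDP1 cells in the absence of CPT. ATP levels (CellTiter-Glo luminescence) are recorded after a ≥48 hr, 37 °C incubation.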
12-LOX inh: ALOX12 (human) lipoxygenase inhibition; AID 1671190; Potency, µM (highest dose often 108 µM), without a hit: at the top dose activity change, negative = inhibition, usual class: inhibitors; purified 12hLO, xylenol orange hydroperoxide absorbance; hit rate 1.1% among 580,000; P18054; also: potency is read from the fitted curve at half-maximal effect
Target sequence (P18054 whole entry, looked up): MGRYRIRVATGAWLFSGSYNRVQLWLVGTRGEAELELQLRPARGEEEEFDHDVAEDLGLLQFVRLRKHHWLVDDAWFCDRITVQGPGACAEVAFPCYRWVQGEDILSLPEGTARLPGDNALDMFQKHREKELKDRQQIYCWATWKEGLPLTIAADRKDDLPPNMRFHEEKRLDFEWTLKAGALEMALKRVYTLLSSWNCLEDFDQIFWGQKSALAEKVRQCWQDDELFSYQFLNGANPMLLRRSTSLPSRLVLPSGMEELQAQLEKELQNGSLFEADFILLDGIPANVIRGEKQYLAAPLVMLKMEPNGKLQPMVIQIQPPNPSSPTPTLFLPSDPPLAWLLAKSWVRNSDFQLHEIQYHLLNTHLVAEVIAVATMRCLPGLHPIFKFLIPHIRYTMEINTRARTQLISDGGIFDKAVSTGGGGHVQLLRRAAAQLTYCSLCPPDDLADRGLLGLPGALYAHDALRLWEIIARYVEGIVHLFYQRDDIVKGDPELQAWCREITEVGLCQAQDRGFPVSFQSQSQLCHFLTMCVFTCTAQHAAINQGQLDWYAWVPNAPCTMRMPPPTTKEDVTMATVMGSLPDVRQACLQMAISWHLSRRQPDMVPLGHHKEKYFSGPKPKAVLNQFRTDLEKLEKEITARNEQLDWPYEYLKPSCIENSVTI
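Purified human 12hLO at 150 nM in 25 mM Hepes, 0.01% Triton X-100, pH 7.0, preincubated 15 min at room temperature with compound. Reaction started with 40 uM arachidonic acid, 30 min at room temperature. Hydroperoxide measured by Fe-xylenol orange, 573/405 nm absorbance ratio.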
HT1080 IDH1KD tx: kills HT-1080 cells with IDH1 knockdown; AID 686971; Potency, µM (highest dose often 46.1 µM), for the others: top-dose activity, negative = toxicity, most hits filed as cytotoxic; HT-1080 IDH1 knockdown viability, ATP luminescence, 48 h; hit rate 2% among 360,000;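 also: potency is read from the fitted curve at half-maximal effect; 0% = DMSO wells and -100% = cell-free medium wells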
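In this qHTS, HT-1080 cells depleted of IDH1 are exposed for 48 h at 37 °C to compound titrations. Toxicity is scored from CellTiter-Glo luminescence, with DMSO as full viability and medium alone as none.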
IL1B secr inh: inhibitors of inflammasome signaling (IL-1 beta secretion) | THP-1 LPS/ATP IL-1B secretion, AlphaLISA, 16 h; stronger effect = lower value | activity change, % at 57.5 µM | hit rate 4.7% among 360,000; in the data active = activity change below about -50%; inconclusive = mostly about -30% to -49%
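THP-1 cells pretreated 1 hr with compounds (up to 57.5 uM final), then stimulated with LPS (250 ng/mL final) plus ATP (1.25 mM final); secreted IL-1B measured by AlphaLISA after 16 hr, decreased signal indicating inhibition.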
TDP1 cell CPT: growth inhibition of DT40 Tdp1-/-;hTDP1 cells with camptothecin (screen for TDP1 inhibitors); chicken DT40 Tdp1-/-;hTDP1 cells + 20 nM CPT, ATP luminescence, 48 h; Potency, µM (top dose mostly 46.2 µM), without a hit: at the highest dose activity change, negative = growth inhibition, hits mostly inhibitors; hit rate 12% among 420,000; also: potency is read from the fitted curve at half-maximal effect; nearly all actives have a fitted effect of over 55% in size
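Chicken DT40 Tdp1-/- cells stably complemented with human TDP1 were seeded at 400 cells/well in medium containing 20 nM camptothecin, exposed to pin-transferred compounds, and grown at 37 °C for at least 48 hr. Viability was read as ATP luminescence.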
Starred values were filed as active, the others as inactive; u = inconclusive; x = not tested or not shown; ! = a repeat was not active; [ ] = dose if it differs, or a comment. Unless noted, calls follow the shape of the dose curve; as a rule, active = well fitted curve in the direction sought with a large enough effect; inconclusive = small, poorly fitted or top-dose-only effect, or another doubt; inactive = no such curve, though single readings can be large; an effect the other way counts as inactive or inconclusive. Unless noted, % is scaled to controls: 0 for no effect and ±100 for the full control effect.

SMILES	HT1080-NT tox	DT40 TDP1 no CPT	12-LOX inh	HT1080 IDH1KD tx	IL1B secr inh	TDP1 cell CPT
CCOC(=O)N1CCC(NC(=O)c2ccc3c(c2)N=C(CC)c2ccccc2S3)CC1	u	u	5%	u	-22	u
CCOc1ccccc1CNC(=O)c1c(C)noc1-c1cccs1	x	x	14%	x	x	x
O=C(Cc1ccc2ccccc2c1)NCCc1ccccn1	x	x	-3%	x	x	x
CCCCCCCCCCCCCCC(C(=O)O)C(O)(CC(=O)OC)C(=O)O (stereo not drawn)	x	8.2µM*	x	x	x	10µM*
CCn1cc(C(=O)NCCC(C)C)c(=O)c2cc(S(=O)(=O)N3CCCCC3)ccc21	1%	u	x	-4%	0	23µM*
CC1(C)C=Cc2cc3ccc(=O)oc3cc2O1	u	8.2µM*!	-22%	-10%	-10	15µM*!
Cc1ccccc1C(=O)NC(=S)Nc1cccc(NC(=O)C(C)C)c1	-2%	u	-29%	12%	-3	-4%
CCOc1ccc(NC(=O)COc2ccc(C(=O)NCc3cccnc3)cc2OC)cc1	1%	u	-29%	4%	5	u
CCOc1ccccc1NC(=S)NC(=O)CCCOc1ccc(Cl)cc1Cl	11µM*	u	u	u	-1	-21%
O=C(C1CCCN(Cc2ccccc2Cl)C1)N1CCCCC1 (stereo not drawn)	-8%	-24%	u	6%	5	-10%
COC(=O)c1[nH]c2ccc(C)cc2c1NC(=O)CN1CCN(c2ccc(F)cc2)CC1	0%	16µM*	0%	4%	-6	11µM*
CCn1c(=O)c2cc(C(=O)NCCc3ccc(OC)c(OC)c3)sc2c2ccccc21	x	7.3µM*	-24%	x	x	8.2µM*
COc1ccc(/C=C/C(=O)Nc2cc(C)nn2-c2nc3ccccc3n2Cc2cccc([N+](=O)[O-])c2)cc1	2%	-6%	-2%	1%	8	-24%
CCS(=O)(=O)N(C1CC1)C1CCOC2(CCN(C(=O)Cc3ccccc3)CC2)C1 (stereo not drawn)	x	x	47%	x	x	x
NC(CCc1ccccc1)c1csc(Nc2ccc(C(=O)NCCCO)cn2)n1 (stereo not drawn)	u	-22%	5%	-1%	-20	-29%
CCCn1c(=O)c2sccc2n2c(CCCC(=O)Nc3ccccc3F)nnc12	x	u	0%	x	x	0%
Cc1nn(CCCC(=O)Nc2cc(Oc3ccccc3)cc([N+](=O)[O-])c2)c(C)c1[N+](=O)[O-]	-2%	u	8%	-9%	-50*	u
Cc1cccc(C)c1NC(=O)C(c1ccncc1)n1c(=O)c(-c2cc3ccccc3[nH]2)nc2ccccc21 (stereo not drawn)	21µM*	21µM*	u	18µM*	-17	12µM*
CCc1ccc(CN(C)C(=O)CN2CCN(c3ccc([N+](=O)[O-])c4cnccc34)CC2)cc1	x	x	-28%	x	x	x
CC/C(=N\NC(=O)CNC(=O)/C=C/c1ccco1)c1ccccc1	11%	-14%	-2%	6%	12	-5%
CCCn1c(SCC(=O)Nc2ccccc2CC)nnc1C(C)C	2%	18µM*	0%	u	22	21µM*
CC1(C)CS(=O)(=O)N(c2ccc(C(=O)Nc3ccc4c(c3)OCO4)cc2)C1=O	x	x	65%	x	x	x
COc1ccc(O)c(/C=N/NC(=S)Nc2cccnc2)c1	-29%	18µM*	212%	-22%	144	u
COc1ccc(CC(=O)N2CC(CO)C3(CCNCC3)C2)cc1 (stereo not drawn)	x	x	48%	x	x	x
CCc1ccc(NC(=O)c2ncoc2-c2ccc(OC)c(OC)c2)cc1	x	x	-31%	x	x	x
SMILES	HT1080-NT tox	DT40 TDP1 no CPT	12-LOX inh	HT1080 IDH1KD tx	IL1B secr inh	TDP1 cell CPT
CCS(=O)(=O)Nc1ccc(C(=O)CC2(O)C(=O)Nc3ccc(Br)cc32)cc1 (stereo not drawn)	1%	6.5µM*	0%	-3%	32	21µM*
COCCNC(=O)c1ccc(-c2nc(CS(=O)c3ccc(C)cc3)c(C)o2)cc1 (stereo not drawn)	x	x	-79%	x	x	x
Cc1ccccc1NC(=O)C(C)N1CCC(C(=O)NCc2ccccc2)CC1 (stereo not drawn)	x	x	12%	x	x	x
Cc1cc(NO)c(C(C)C)cc1N=O	-19%	10µM*	-16%	-21%	-85*	8.2µM*
C=CCOc1ccc(C(=O)Nc2ccccc2C(=O)NCc2cccnc2)cc1	21µM*	8.2µM*	u	23µM*	-26	6.5µM*
COc1c(C)cc(Br)cc1C(=O)Nc1ccc2oc(-c3cccnc3)nc2c1	x	x	59%	x	x	x
CC1(C)CC(NC(=O)Nc2ccc(OC(F)F)cc2)CC(C)(C)N1	x	x	10%	x	x	x
COc1ccc(CN(C)C(=O)c2cccc(S(=O)(=O)N3CCN(c4ccccc4)CC3)c2)c(OC)c1OC	u	13µM*	0%	-13%	-13	12µM*
CCCN(CCC)CCCNC(=O)c1cc2c(=O)[nH]c3ccccc3c2s1	-29%	-6%	0%	-15%	-73*	35%
CCC(C)(C)C(=O)N1CCn2c(nnc2[C@@H]2C[C@@H](O)CN2Cc2ccccc2)C1	x	x	5%	x	x	x
O=C(c1cc2ccccc2o1)N1CCN=C1SCc1cccnc1	30%	-26%	4%	23%	-58*	-23%
COc1ccc(NC(=O)C(c2ccc(OC)cc2)N(Cc2ccco2)C(=O)CC2NC(=O)NC2=O)cc1 (stereo not drawn)	-13%	-9%	-20%	5%	25	10%
O=C(NCCCN1CCN(c2ccc(F)cc2)CC1)c1sc2ncccc2c1-n1cccc1	x	u	-20%	x	x	16µM*
CCOc1ccccc1-n1c(SCC(=O)Nc2ccc(CC)cc2)nc2n[nH]c(C)c2c1=N	-9%	13µM*	x	u	-7	12µM*
O=S1CCNc2ccccc21 (stereo not drawn)	x	x	50%	x	x	x
CCOC(=O)c1ccc(NC(=O)C2CCCO2)cc1 (stereo not drawn)	17%	-11%	-18%	12%	u	-18%
Cc1c(NC(=S)SCc2ccccc2)c(=O)n(-c2ccccc2)n1C	-8%	23µM*	0%	-18%	-23	-14%
Cn1cccc1CC(=O)N/N=C/c1cc([N+](=O)[O-])ccc1Cl	12%	-9%	u	21%	9	16%
CCOC(=O)C1=C(C)n2c(s/c(=C3\C(=O)Nc4ccccc43)c2=O)=NC1c1ccc(OC)cc1 (stereo not drawn)	12%	21µM*	-7%	14%	30	u
CCO[C@@H]1c2c(ccc3ccc(=O)oc23)OC(C)(C)[C@@H]1O	-1%	-7%	-2%	3%	-2	-1%
Cc1ccc(CC(=O)N2CCN(c3cccc(C(F)(F)F)c3)CC2)cc1	5%	18µM*	-10%	-8%	-5	23µM*
